Most compounds without a hit are left out; they make up all but 7% or so of the library.
ATXN2 expr inh: Primary qHTS for Inhibitors of ATXN expression. HEK-293 ATXN2-luciferase reporter, luminescence, 24 h. Potency, µM (doses to about 57 µM), actives largely listed as inhibitors. 360,000 compounds, 0.72% hits. AID 1745845, 2022; further: nearly all actives have a fitted effect of over 55% in size
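ATXN2-luciferase reporter cells (luciferase flanked by upstream and downstream ATXN2 gene portions) were treated 24 h at 37 °C with compounds at up to 57 uM. SteadyGlo luminescence gave expression; GF-AFC fluorescence gave viability.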
Integrin act MD: qHTS for Activators of Integrin-Mediated Alleviation for Muscular Dystrophy | alpha7betagal myoblasts, beta-gal FDG fluorescence, 48 h | 350,000 compounds, 0.064% hits | Potency, µM (highest dose often 38.3 µM), hits mostly activators; further: nearly all actives have a fitted effect of over 60% in size
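Alpha7betagal+/- myoblasts (passage 13) were plated 16-24 hr, then exposed to compounds (1:260 dilution of DMSO stock) for 48 hours at 37C. After MPER lysis, β-galactosidase reporter activity was read as FDG fluorescence (ex 480/em 540) after 30 minutes.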
S2 tox: Viability Counterscreen for Primary qHTS for Inhibitors of ATXN expression; S2 cells (HEK-293 line with an ATXN2-luciferase reporter) viability, CellTiter-Fluor protease fluorescence, 24 h; Potency, µM (top dose mostly 56.7 µM), usual class: cytotoxic; 400,000 compounds, 0.49% hits; further: nearly all actives have a fitted effect of over 40% in size
IL1B secr inh: qHTS for Inhibitors of Inflammasome Signaling: IL-1-beta AlphaLISA Primary Screen; THP-1 LPS/ATP IL-1B secretion, AlphaLISA, 16 h; hits give low values; activity change, % at 57.5 µM; 360,000 compounds, 4.7% hits; AID 743279, 2014; in the data active means activity change below about -50%; inconclusive means mostly about -30% to -49%
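THP-1 cells pretreated 1 hr with compounds (up to 57.5 uM final), then stimulated with LPS (250 ng/mL final) plus ATP (1.25 mM final); secreted IL-1B measured by AlphaLISA after 16 hr, decreased signal indicating inhibition.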
DRD3 antagonist: qHTS of D3 Dopamine Receptor Antagonist: qHTS; max response, negative = inhibition, %; D3R cells, DiscoveRx beta-arrestin luminescence, antagonist mode; hits give low values; 360,000 compounds, 2.5% hits; AID 652054, 2013; D(3) dopamine receptor (Homo sapiens), P35462; in the data active means max response below about -50%; inconclusive means no clear call, values can overlap the other calls
Target sequence (P35462 whole entry, looked up): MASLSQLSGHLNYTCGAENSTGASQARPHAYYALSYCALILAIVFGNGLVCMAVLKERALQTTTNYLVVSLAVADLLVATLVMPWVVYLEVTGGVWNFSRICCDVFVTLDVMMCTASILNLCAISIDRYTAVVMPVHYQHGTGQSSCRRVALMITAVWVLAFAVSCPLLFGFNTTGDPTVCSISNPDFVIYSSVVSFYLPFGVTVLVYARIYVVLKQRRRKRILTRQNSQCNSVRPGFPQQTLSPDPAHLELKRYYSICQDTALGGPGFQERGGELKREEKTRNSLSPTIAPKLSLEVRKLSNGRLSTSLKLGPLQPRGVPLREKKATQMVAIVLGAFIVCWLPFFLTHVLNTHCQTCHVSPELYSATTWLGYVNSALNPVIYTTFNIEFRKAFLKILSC
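Cells plated overnight at 1500 cells/well, then exposed to library compounds with dopamine controls for 90 minutes at 37 degrees C. DiscoveRx reagent added for 30–60 minutes at room temperature; luminescence read, quantitative HTS format.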
D3 ag: qHTS of D3 Dopamine Receptor Agonist: qHTS. D3R DiscoveRx beta-arrestin cells, luminescence, 90 min. max activation, %. 410,000 compounds, 0.58% hits. AID 652048, 2013; in the data active means max activation above about 30%
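Agonist-mode cell screen: cells plated at 1500/well and incubated overnight at 37 °C, then exposed to library compounds for 90 min at 37 °C. Detection reagent was added for 30–60 min at room temperature, and luminescence was read.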
Numbers stand for hits; n = inactive; u = inconclusive; x = no result given; [ ] = remark or other dose. Unless noted, the call rests on the fitted dose curve; in most records, active means well fitted curve in the direction sought with a large enough effect; inconclusive means small, poorly fitted or top-dose-only effect, or another doubt; inactive means no such curve, though single readings can be large; an effect the other way counts as inactive or inconclusive.

SMILES | ATXN2 expr inh | Integrin act MD | S2 tox | IL1B secr inh | DRD3 antagonist | D3 ag
COc1ccc(Nc2cc(C)nc3ncnn23)cc1Cl | n | n | n | n | n | n
Nc1ccc2c(=O)[nH][nH]c(=O)c2c1 | n | n | n | n | n | n
Cc1ccccc1NC(=O)Cc1nnc(SCC(=O)NC2CCCC2)n1C | n | n | n | n | n | n
CC(=O)NC(c1cccs1)c1cc([N+](=O)[O-])c2cccnc2c1O (centres undefined) | 12.6µM | n | u | n | u | n
Cc1c(C2(O)CCCCC2)[nH]c2cc(C(F)(F)F)ccc12 | u | n | x | -65 | n | n
CNc1cccc2c1C(=O)c1ccccc1C2=O | n | n | n | -52 | n | n
O=C(Cc1c(F)cccc1Cl)OCC(=O)N1CCc2ccccc21 | n | n | n | n | n | n
COCCNc1nc(NCc2cccc(OC)c2)c2sccc2n1 | n | x | n | n | n | n
CC(C)(C)CC(C)(C)NCC(O)COc1ccc2c(c1)CCC2 (centres undefined) | u | n | u | -75 | -63 | n
Cc1ccc(CN2CCN(/N=C\c3cccc([N+](=O)[O-])c3)CC2)cc1 | n | n | n | -62 | -56 | n
CCOc1ccc(NC(=O)C(=O)NCCc2ccccc2)cc1 | n | x | n | x | x | n
COc1cc(NC(=O)CSCC(=O)Nc2cccc(C(F)(F)F)c2)c(Cl)cc1Cl | u | n | u | -62 | n | n
CCN(CC)S(=O)(=O)c1ccc(C(=O)Nc2cc(C)cc(C)c2)cc1 | n | n | n | u | n | n
CCCc1c(C(=O)N/N=C/c2ccccc2OCc2ccc(F)cc2)nnn1-c1nonc1N | n | n | n | n | n | n
COc1ccc(CN(C)S(=O)(=O)c2nnc(NC(=O)c3cccc(F)c3)s2)cc1OC | n | n | n | n | n | n
O=C(CCl)N(c1ccccc1)c1ccccc1 | u | n | x | -108 | n | n
CCNc1nc(NCC)n2c(SCC(=O)c3ccccc3Cl)nnc2n1 | n | n | n | n | n | n
Cc1ccc(C(=O)NCc2nnc(SCC(=O)Nc3sc4c(c3C#N)CCCC4)n2C)cc1 | n | n | n | n | n | n
COc1ccccc1CNC(=O)N1CCN(S(=O)(=O)c2ccccc2)CC1 | n | n | n | n | n | 30
Cn1c(=O)c([N+](=O)[O-])c(NCCCn2ccnc2)c2ccccc21 | n | n | n | x | n | n
COc1ccc(NS(=O)(=O)c2cc(C(=O)N3CCN(C/C=C/c4ccccc4)CC3)ccc2C)cc1 | n | n | n | u | n | 49
CC[n+]1c(/C=C/Nc2ccccc2)oc2ccc(OC)cc21 | n | n | n | n | n | n
CCOC(=O)c1c(C)[nH]c(C(=O)OCc2csc(CC(=O)Nc3ccccc3C)n2)c1C | n | n | n | n | n | 36
Cc1ccc(N=Nc2c(=O)[nH]n3c(=O)cc(C)[nH]c23)cc1 | n | n | u | n | n | n
CCOc1ccc(OCc2cccc(C(=O)N/N=C/c3cccnc3)c2)cc1 | 2.12µM | n | n | n | n | n
SMILES | ATXN2 expr inh | Integrin act MD | S2 tox | IL1B secr inh | DRD3 antagonist | D3 ag
O=C(NNC(=S)Nc1ccccc1)c1cc(-c2cccnc2)nc2ccccc12 | n | n | n | n | n | n
CN(CC(=O)Nc1cccc(F)c1)C(=O)c1cc(=O)[nH]c2ccccc12 | n | n | n | n | n | n
O=C(CSc1nnc2ccccn12)Nc1cccc(-c2nc3ccccc3s2)c1 | n | n | u | n | n | n
CCOc1ccccc1NC(=O)COC(=O)c1ccc(S(=O)(=O)N2CCCC2)cc1 | n | n | n | n | n | n
Cc1ccc(Sc2ccc([N+](=O)[O-])cc2[N+](=O)[O-])nc1 | x | n | n | -187.5 | n | n
Cc1c(/C=N/N=C2\CCC3C4CCc5cc(O)ccc5C4CCC23C)cnn1C (centres undefined) | n | n | n | n | n | n
COc1ccc(CCC(=O)Nc2ccc(-c3noc(-c4ccc(OC)c(OC)c4)n3)cc2)cc1 | n | n | u | n | n | n
CCOC(=O)c1cnc(SCc2nc(N)nc(Nc3ccc(C)cc3)n2)nc1N | n | n | n | -52 | n | n
COc1ccccc1C1CC(c2ccc(Br)cc2)=NN1C(=O)c1cccnc1 (centres undefined) | u | n | u | -52 | n | n
CCN(CC)S(=O)(=O)c1ccc(N(C)C)c(NC(=O)C2CCCC2)c1 | n | n | n | -54 | n | n
CCCCS(=O)(=O)/C=C\C=C/S(=O)(=O)CCCC | 7.08µM | n | 8.91µM | -123.2 | n | n
COc1cc(OC)c2cc(C(=O)N/N=C/c3cccc(OC)c3O)[nH]c2c1 | 3.16µM | n | u | n | n | n
O=C(CC1(O)C(=O)Nc2cc(Cl)cc(Cl)c21)c1ccncc1 (centres undefined) | u | n | 25.1µM | -100.2 | u | n
Cc1cc(N2CCCCC2)nc2ccc(NC(=O)c3cccc(Cl)c3)cc12 | u | x | u | x | x | n
CN1CCc2cc(Cl)c(O)cc2[C@@H](c2ccccc2)C1 | n | x | u | n | -83 | n
Cc1ccc(NC(=O)c2cnn(-c3ccccc3)c2C)cc1 | x | u | u | u | n | n
Cc1cc(NCCCCCCCNc2cc(C)nc3cc([N+](=O)[O-])ccc23)c2ccc([N+](=O)[O-])cc2n1 | u | n | 21µM | -103 | n | n
O=C1OC(/C(=C\Nc2cc(Cl)ccc2O)[N+](=O)[O-])c2ccccc21 (centres undefined) | n | n | n | -170.2 | n | n
N[C@@H](Cc1ccccc1)c1nnc(SC/C=C/c2ccccc2)o1 | n | n | n | n | n | n
O=C(NCc1ccc(Cl)cc1)c1ccccc1Oc1ccccc1 | n | n | n | n | n | n
COc1cccc(N(CC(=O)NCCSc2ccccn2)S(=O)(=O)c2ccccc2)c1 | n | n | n | -59 | n | n
C=CCn1c(SCC(=O)Nc2ncc(Cc3cc(Cl)ccc3Cl)s2)nnc1-c1ccncc1 | n | u | n | n | n | n
FC(F)(F)c1cccc(NC(=S)NC(c2ccccc2)c2ccccc2)c1 | u | n | n | n | n | n
O=C(N/C(=C/c1ccc([N+](=O)[O-])cc1)C(=O)N1CCCC1)c1ccccc1 | n | n | n | n | n | n
COc1ccc(C(=O)c2no[n+]([O-])c2C(=O)c2ccc(OC)cc2)cc1 | u | n | 28.2µM | -102.4 | n | n
COc1ccc(S(=O)(=O)c2cnc3ccccc3n2)cc1 | n | n | n | -58 | n | n
